Assay results published in PMC7819943, “Rice protein-binding microarrays: a tool to detect cis-acting elements near promoter regions in rice”.
Whole data set: some 68,000 sequences, median “fluorescence intensity (a.u.)” near 9,100, cut for the highest 2% near 16,000. The sample as a whole holds a higher share of the highest values than the screen did.

The sequences below were run against OsWRKY34 (Oryza sativa, UniProt Q0JBA9 1-250) (assay: protein-binding microarray (RPBM); PBS, 2% BSA, 51.3 ng/ul salmon testes DNA, 50 uM zinc acetate, 200 nM TF, 25 C, 1 h; high values mean tight binding). Details: protein: recombinant; tags: N-terminal polyhistidine and DsRed monomer fusion (pET32a); label: CyDye5-dUTP incorporated in the synthesized complementary strand; 3' TTTTT single-stranded linker to array surface; dsDNA, one strand shown.
Chain of OsWRKY34 (Q0JBA9 entry or part of it): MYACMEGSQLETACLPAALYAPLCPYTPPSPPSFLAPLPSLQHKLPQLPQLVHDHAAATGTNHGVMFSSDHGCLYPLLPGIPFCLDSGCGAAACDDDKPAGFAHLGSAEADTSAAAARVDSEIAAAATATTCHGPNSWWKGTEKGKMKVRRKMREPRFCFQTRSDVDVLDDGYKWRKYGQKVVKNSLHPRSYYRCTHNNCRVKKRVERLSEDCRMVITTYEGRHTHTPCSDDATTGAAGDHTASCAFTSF
Procedure, shortened: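 Polyhistidine-tagged DsRed fusions of transcription factors, joined at the N-terminus, were expressed in E. coli BL21-CodonPlus and isolated on Ni–NTA. They were incubated at 200 nM for 1 h at 25 °C on a custom Agilent array, double-stranded and BSA-blocked, in PBS with 2% BSA, salmon testes DNA and 50 µM zinc acetate. The binding signal is per-feature fluorescence intensity (arbitrary units) read on an Axon 4000B scanner after washing.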

Sequence	binding signal
GCTCCGACTCCCTGTTTCCTGGTCCTCTTTTACACCGGCTCGGAGTCACCTAGTGCAG	15100 fluorescence intensity (a.u.)
TCTCTCTGGGAGGTCTCGCGGAAGGTGGTGGGGTTGGGCCCGGAGTCACCTAGTGCAG	11500 fluorescence intensity (a.u.)
CTCAGTATTGGGTTGGGTGGTGGTGGCGGCGGTGGCAGTGCGGAGTCACCTAGTGCAG	13700 fluorescence intensity (a.u.)
GACACATCTTAGTTTCATGAATTTGCACAAGAATTGCATGCGGAGTCACCTAGTGCAG	10800 fluorescence intensity (a.u.)
GACCGAGAGCAGGCGACGGGGTGGGTGGAGGTAGTGAGAACGGAGTCACCTAGTGCAG	9200 fluorescence intensity (a.u.)
CTCTCTCTATCCATCTCTTTCTCTCTCTCTTACACAACAACGGAGTCACCTAGTGCAG	8150 fluorescence intensity (a.u.)
CCGCATCCTTCTTGGACTTCTGTTTTGTTGTTGGCCATGGCGGAGTCACCTAGTGCAG	11100 fluorescence intensity (a.u.)
CACACACACTCCACTACTCCACTGCACTGCAGTCTCTCTCCGGAGTCACCTAGTGCAG	10100 fluorescence intensity (a.u.)
GGCGGGGCGGATCCGAGGGGCGAAGTGGGTCGGGCGGCGGCGGAGTCACCTAGTGCAG	9480 fluorescence intensity (a.u.)
CGTCGATCTCTATCTCTCTCTCTCGCTTGTTCTTCTTCACCGGAGTCACCTAGTGCAG	15200 fluorescence intensity (a.u.)
AGTGTTTGGTTTGAGGAGGACTAGTGGGGTGGTTTTTTGACGGAGTCACCTAGTGCAG	13900 fluorescence intensity (a.u.)
TCTTCACATGCTATTTTGTGTTATTCTTGCCTATAAATGACGGAGTCACCTAGTGCAG	8310 fluorescence intensity (a.u.)
GCCTATCCACAACATCGTCGCAGGCCTTCTTTTTCCCTCGCGGAGTCACCTAGTGCAG	8320 fluorescence intensity (a.u.)
CTTACTTGGTCACTCCCTTTTTGTTATCTGATTTAGACGTCGGAGTCACCTAGTGCAG	8230 fluorescence intensity (a.u.)
CCATCTGTCATATTTGTCATCGTTGACTTTTTTAAATATACGGAGTCACCTAGTGCAG	13600 fluorescence intensity (a.u.)
ATTTTACCAGTCTTGGAGATTTTAATCTTGTATAGTTTTCCGGAGTCACCTAGTGCAG	9110 fluorescence intensity (a.u.)
ACCCCACCTGTCAGACAACCCCACCGCCGCTTCGCTTCACCGGAGTCACCTAGTGCAG	17300 fluorescence intensity (a.u.)
CCGTTGACATTTTATCTAACGTTTGACCATTCGTCTTATTCGGAGTCACCTAGTGCAG	15900 fluorescence intensity (a.u.)
AATCCATAATTAGTAAATATTTACTGTAGCACCATATTGTCGGAGTCACCTAGTGCAG	9810 fluorescence intensity (a.u.)
CACACTGTGCACGCCATTCTTATCTTGTCTAGCTTCATCTCGGAGTCACCTAGTGCAG	16600 fluorescence intensity (a.u.)
GAGCTTTGCGCTGGGTGGGCTTGCATTTTTGGGTCTACCGCGGAGTCACCTAGTGCAG	21500 fluorescence intensity (a.u.)
TACCCTTTTTTTGGGTAGGGTGGGTTGGATTTATTTATTTCGGAGTCACCTAGTGCAG	12300 fluorescence intensity (a.u.)

Sequence	binding signal
ACTTTTGGTGGACCTTGGTTGTTTGGTCTGTTTCTCTCAGCGGAGTCACCTAGTGCAG	8680 fluorescence intensity (a.u.)
CCGTTTTTTAATAGATAACGCTGTTGACTTTTTCTTATATCGGAGTCACCTAGTGCAG	11200 fluorescence intensity (a.u.)
TTTCTGGGATATTCCATCTCATTACAGCACTCATTCTTTACGGAGTCACCTAGTGCAG	9350 fluorescence intensity (a.u.)
ATATCATGTTTATTATCTTGTTATTTTGGATTAAAATATGCGGAGTCACCTAGTGCAG	9720 fluorescence intensity (a.u.)
TCTCTCTTTTTTTAAGCACCTTTTCTGCCTTTTTTCTTTTCGGAGTCACCTAGTGCAG	12200 fluorescence intensity (a.u.)
GCACTTATCGTTTATTTTCTTATAATTTATTTTATCATTGCGGAGTCACCTAGTGCAG	8830 fluorescence intensity (a.u.)
ACGACGACGACGACGACGCAACCCCGCGGCGCGCGCCGGCCGGAGTCACCTAGTGCAG	8430 fluorescence intensity (a.u.)
CGTCGACGACGTCTCGATCGATCGGTGGTGGTGGTGGTGGCGGAGTCACCTAGTGCAG	8540 fluorescence intensity (a.u.)
CTGGATCTCCTCTCTCTCTCTCTCTCTCTGTCCTTCTTCTCGGAGTCACCTAGTGCAG	10800 fluorescence intensity (a.u.)
AGGCGGCGGGGTGGCGGTGGTGGTGGTGGTGGTGGTGATGCGGAGTCACCTAGTGCAG	19000 fluorescence intensity (a.u.)
GGCCTGGAGCTCAGTCAAACAGTTTCAGCTCAGCTCTATCCGGAGTCACCTAGTGCAG	8520 fluorescence intensity (a.u.)
ACTGCTAATTCGTCTATTTTGTACCACTTTCTCTATTTTTCGGAGTCACCTAGTGCAG	16500 fluorescence intensity (a.u.)
TATACTTGTTGGCTGCTGCTTTGTGTGTGGTGTGTTGTTTCGGAGTCACCTAGTGCAG	10400 fluorescence intensity (a.u.)
TAAGGTTTCTTCTGGGATCATTACATATACCTATATGGTTCGGAGTCACCTAGTGCAG	8100 fluorescence intensity (a.u.)
GCCGGATCCAGATCTCCACCGCCTCGCCTCGCCGCGCCGCCGGAGTCACCTAGTGCAG	10400 fluorescence intensity (a.u.)
ATTTCTTGAACAGTTAAATACTTATAAATCCTTCACTTTTCGGAGTCACCTAGTGCAG	8050 fluorescence intensity (a.u.)
TTCTTGGTTTTGAGTTCTCTTCTCGGTTTTCTCTTTAGCGCGGAGTCACCTAGTGCAG	9000 fluorescence intensity (a.u.)
GTGCGACGGCGGCGGCGAAGTCAGTCCCCTCCTCGAGGGGCGGAGTCACCTAGTGCAG	27700 fluorescence intensity (a.u.)
GTTTTTAATTTCGATAATATTTGATTCTGTTTTCGTGTCCCGGAGTCACCTAGTGCAG	8930 fluorescence intensity (a.u.)
GTTGACTTTTTTTTAAACATGTTTGACCATTCATCTTATTCGGAGTCACCTAGTGCAG	11100 fluorescence intensity (a.u.)
ATTATTAATAAAACTCATTCTATAACTCTGGACTAATTCGCGGAGTCACCTAGTGCAG	8200 fluorescence intensity (a.u.)
